Assay [1] is described as follows: Viability qHTS for spleen associated tyrosine kinase inhibitor (SYKi) naive MV4-11 cells (AID 1963823). Also: potency is read from the fitted curve at half-maximal effect; nearly all actives have a fitted effect of over 40% in size. Conditions: MV4-11 AML viability, CellTiter-Glo luminescence, 72 h; series mostly up to 45 µM. Put shortly:
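SYK inhibitor-naive MV4-11 cells, 500 per well, exposed to compounds for 72 hr at 37 C, 5% CO2. Viability read as CellTiter-Glo luminescence after 10 min at room temperature.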

Assay [2] can be described thus: Viability qHTS for spleen associated tyrosine kinase inhibitor (SYKi) drug resistant MV4-11 cells (AID 1963824). Also: potency is read from the fitted curve at half-maximal effect; nearly all actives have a fitted effect of over 35% in size. Conditions: SYKi-resistant MV4-11 viability, CellTiter-Glo, 72 h; series mostly up to 45 µM. In short, it runs like this: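 SYK inhibitor-resistant MV4-11 AML cells, 500 per well, added to predispensed compounds and incubated 72 hr at 37 C, 5% CO2. Viability measured by CellTiter-Glo luminescence after 10 min at room temperature.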
In general terms: qHTS replaces the single test concentration by a dilution series.

The nature of assay [3]: Quantitative highthroughput screen to assess conditional lethalithy of NOMO1 cells grown in RPMI1640 with untreated serum (RPMI+s) (AID 1963876). Also: nearly all actives have a fitted effect of over 35% in size. Also: potency is read from the fitted curve at half-maximal effect.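 As to Viability: 100% = DMSO wells and 0% = empty wells without cells.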 Conditions: NOMO1 AML cells in RPMI+serum, CellTiter-Glo viability, 48 h; series mostly up to 45.8 µM. Put shortly: (§1)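 Each medium arm—HPLM with 10% dialyzed FBS, or RPMI1640 with 5 mM glucose and 10% untreated or dialyzed FBS—was screened against an 11-point, 3-fold compound titration for 48 h at 37 °C, with CellTiter-Glo luminescence as endpoint.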
On the technique in general: Cellular ATP, detected with luciferase, serves as a proxy for viable cell number.

Assay [4] can be described thus: Quantitative highthroughput screen to assess conditional lethalithy of P12 Ichikawa cells grown in RPMI1640 with untreated serum (RPMI+s) (AID 1963881).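 Also: 100% = DMSO wells and 0% = empty wells without cells; nearly all actives have a fitted effect of over 35% in size.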 Conditions: ATP luminescence, 48 h; Potency: viability; series mostly up to 45.8 µM. In short, it runs like this: as §1
Assay [5] is described as follows: Quantitative highthroughput screen to assess conditional lethalithy of SEM cells grown in Human Plasma-Like Medium with dialyzed fetal bovine serum (HPLM+ds) (AID 1963882). Also: nearly all actives have a fitted effect of over 35% in size. Conditions: SEM B-ALL cells in HPLM+ds, CellTiter-Glo viability, 48 h; series mostly up to 45.8 µM. Put shortly: as §1
Assay [6] in a line: Quantitative highthroughput screen to assess conditional lethalithy of SEM cells grown in RPMI1640 with unreated serum (RPMI+s) (AID 1963883). Conditions: SEM B-ALL cells, CellTiter-Glo viability, 48 h; series mostly up to 45.8 µM. In short, it runs like this:
as §1

Assay [7] can be described thus: Quantitative highthroughput screen to assess conditional lethalithy of SEM cells grown in RPMI1640 with dialyzed fetal bovine serum (RPMI+ds) (AID 1963884). Conditions: SEM B-ALL cells, RPMI+dialyzed FBS, CellTiter-Glo viability, 48 h; series mostly up to 45.8 µM. Put shortly: as §1
Assay [8] is described as follows: Cellular viability qHTS for adrenocortical cancer (ACC) cell line SW-13 (AID 1963989). Also: nearly all actives have a fitted effect of over 65% in size. Also: potency is read from the fitted curve at half-maximal effect.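 As to activity (max response): cells grown in serum-free medium with ITS supplement; % is scaled to controls: 0 for no effect and ±100 for the full control effect.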 Conditions: SW-13 ACC cells viability, CellTiter-Glo, 48 h; activity (max response): active compounds read low. In short, it runs like this: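 Viability was read as CellTiter-Glo luminescence after 48 h compound treatment (up to 46 uM final) of SW-13 cells grown serum-free; titration curves were fit with a four-parameter logistic model to give IC50 and efficacy.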

Assay [9] in a line: Cellular viability qHTS for adrenocortical cancer (ACC) cell line NCI-H295R (AID 1963990). Also: nearly all actives have a fitted effect of over 60% in size. Also: potency is read from the fitted curve at half-maximal effect. Conditions: CellTiter-Glo ATP luminescence, 48 h; series mostly up to 46.1 µM. In short, it runs like this:
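CellTiter-Glo ATP luminescence, read 48 h after compound addition, measured viability of NCI-H295R adrenocortical cells grown serum-free with ITS. Final concentrations spanned up to 46 uM. Data normalized to DMSO and doxorubicin, fitted for IC50 and maximal response.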

A short description of assay [10]: Quantitative highthroughput screen to assess conditional lethalithy of P12 Ichikawa cells grown in Human Plasma-Like Medium with dialyzed fetal bovine serum (HPLM+ds) (AID 1963879). Also: nearly all actives have a fitted effect of over 35% in size. Conditions: ATP luminescence, 48 h; Potency: viability; series mostly up to 45.8 µM. In short, it runs like this: as §1
Assay [11] can be described thus: Quantitative highthroughput screen to assess conditional lethalithy of P12 Ichikawa cells grown in RPMI1640 with dialyzed fetal bovine serum (RPMI+ds) (AID 1963880). Conditions: ATP luminescence, 48 h; Potency: P12-Ichikawa viability; series mostly up to 45.8 µM. In short, it runs like this:
as §1

Assay [12] in a line: Quantitative highthroughput screen to assess conditional lethalithy of NOMO1 cells grown in Human Plasma-Like Medium with dialyzed fetal bovine serum (HPLM+ds) (AID 1963878). Conditions: NOMO1 AML cells in HPLM+ds, CellTiter-Glo viability, 48 h; series mostly up to 45.8 µM. In short, it runs like this:
as §1

We go through four compounds from PubChem BioAssay (NCATS).

Where “and” joins values, the source holds several entries; their conditions need not be identical. Equal entries are not always repeated. Inconclusive results are not listed. Values without a mark were called inactive. Calls of active or inactive are those of the source. Calls follow the shape of the dose curve; as a rule, active = well fitted curve in the direction sought with a large enough effect; inconclusive = small, poorly fitted or top-dose-only effect, or another doubt; inactive = no such curve, though single readings can be large; an effect the other way counts as inactive or inconclusive.

For `Cc1ccc(C(=O)N(CCCN)[C@@H](c2oc3cc(Cl)ccc3c(=O)c2Cc2ccccc2)C(C)C)cc1`, the Potency in assay [1] is 10.5 nM (active); in assay [2], 8.3 nM (active); in assay [8] it was 0.0141 µM (active); in [9] it was 0.316 µM (active). Also, the Potency entry in assay [3], in [4], in assay [5], in assay [6] and in assay [7] was “inactive” throughout.

As to `CNc1nccc(-c2cccnc2Oc2cc(C(=O)Nc3cccc(C(F)(F)F)c3)ccc2C)n1`, the Potency in assay [1] was 517 nM (active) and 1.18 µM (active); in assay [2] it was 1.3 µM (active) and 2.09 µM (active). Moreover, the Potency result in assay [3], in [10], in assay [11], in [5] and in [7] was “inactive” each time.

Take `CCc1cc(-c2n[nH]c(C)c2-c2ccc3c(c2)OCCO3)c(O)cc1O`: the Potency in assay [1] was 2350 nM (active); in assay [2], 4170 nM (active); in assay [3], 9.35 µM (active); in [12], 11.8 µM (active); in assay [8], 14.1 µM (active); in assay [9], 15.8 µM (active).

In the case of `COc1ccc2c(Oc3ccc(NC(=O)c4c(C)n(CC(C)(C)O)n(-c5ccccc5)c4=O)nc3)ccnc2c1`, the results for the Potency in [1] and in assay [2] were 166 nM (active) and 332 nM (active), respectively. Moreover, the Potency result in [3], in assay [10] and in assay [9] was “inactive” each time. Besides, the activity (max response) in assay [8] is -3.94%.
